# HCMV inh – human cytomegalovirus inhibition. HFF cells, HCMV-luciferase reporter, 72 h; hits give low values. activity change, negative = inhibition, % at 57.5 µM. 410,000 tested, 4.5% active. AID 1259415; in the data active = activity change below about -60%; inconclusive = no clear call, values can overlap the other calls; inactive = above about -39%
#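 Screen run at 2 compound doses on HFFs infected with reporter HCMV, MOI 1 PFU/cell. Luciferase activity from cell lysates at 72 h post infection gave inhibition relative to buffer-only and Salinomycin wells.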
# VACV Venus inh – inhibitors of vaccinia virus (Venus reporter). Vaccinia virus Venus reporter expression, fluorescence. Potency, µM (titrated, usually from 36.5 µM), without a hit: top-dose activity change, negative = inhibition, hits mostly inhibitors. 330,000 tested, 0.46% active. AID 720580; calls by dose curve; tested in A549 cells; note: potency is the fitted concentration of half-maximal effect; nearly all actives have a fitted effect of over 30% in size
# FMDV inh – blocks foot and mouth disease virus. Potency, µM (series often up to 57.9 µM), for the others: at the highest dose activity change, negative = inhibition, usual class: inhibitors. FMDV antiviral cell-based qHTS. AID 1159524. 410,000 tested, 1.2% active; calls by dose curve; tested in HEK293T cells; note: read-out not given here; potency is the fitted concentration of half-maximal effect; nearly all actives have a fitted effect of over 45% in size
# HCV inhibitor – inhibitors of hepatitis C virus infection | Potency, µM (highest dose often 41.8 µM), inactives show top-dose activity change, negative = inhibition, usual class: inhibitors | 340,000 tested, 3.4% active | AID 651820 | Huh7.5.1 HCVcc-Cre infection, luciferase reporter, 44 h; note: potency is the fitted concentration of half-maximal effect
#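 Antiviral activity was scored by luciferase reporter output from cells infected with HCVcc-Cre (~0.5 moi) in presence of compound, 44 h infection period, cells seeded 1,000/well 4 h prior.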
# Vaccinia mCherry – inhibitors of vaccinia virus infection (mCherry reporter signal). 310,000 tested, 0.63% active. Vaccinia virus mCherry reporter infection, fluorescence. AID 720579. Potency, µM (titrated, usually from 36.5 µM), without a hit: top-dose activity change, negative = inhibition, usual class: inhibitors; calls by dose curve; tested in A549 cells; note: potency is the fitted concentration of half-maximal effect; nearly all actives have a fitted effect of over 35% in size
# FBPA Giardia inh – blocks Giardia fructose-bisphosphate aldolase activity. A8B2U2. purified Giardia FBPA. Potency, µM (titrated, usually from 59.6 µM), inactives show top-dose activity, negative = inhibition, actives largely listed as inhibitors. 290,000 tested, 0.71% active; note: potency is the fitted concentration of half-maximal effect; nearly all actives have a fitted effect of over 55% in size
# Target sequence (A8B2U2 whole entry, looked up): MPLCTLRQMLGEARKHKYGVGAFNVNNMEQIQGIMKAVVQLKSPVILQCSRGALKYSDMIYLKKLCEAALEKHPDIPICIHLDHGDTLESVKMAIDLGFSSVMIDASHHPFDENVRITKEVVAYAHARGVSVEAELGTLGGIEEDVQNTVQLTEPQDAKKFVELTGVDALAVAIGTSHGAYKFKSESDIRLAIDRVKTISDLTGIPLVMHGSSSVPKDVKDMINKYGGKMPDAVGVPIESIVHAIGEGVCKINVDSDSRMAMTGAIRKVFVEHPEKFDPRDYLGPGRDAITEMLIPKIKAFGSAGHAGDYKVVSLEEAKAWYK
#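 Giardia FBPA (40 nM reagent) was preincubated 10 min at RT with compound (up to 57.5 uM final), then substrate plus GAPDH/TPI/NAD/arsenate coupling system with diaphorase/resazurin was added; resorufin fluorescence (525/598 nm) was read after 20 min.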
# * = called active by the depositor; i = inactive; ? = inconclusive; . = no result given; ! = not active in a repeat; [ ] = remark or other dose. The list is not random: actives were taken first. Their share in the collection is about 7.5%. Unless noted, calls come from the whole dose curve; as a rule, active = well fitted curve in the direction sought with a large enough effect; inconclusive = small, poorly fitted or top-dose-only effect, or another doubt; inactive = no such curve, though single readings can be large; an effect the other way counts as inactive or inconclusive. % is set by controls: 0 for no effect and ±100 for the full control effect.
SMILES,HCMV inh,VACV Venus inh,FMDV inh,HCV inhibitor,Vaccinia mCherry,FBPA Giardia inh
Cc1cccc(C(=O)NCc2nc(-c3ccccc3NC(=O)C3CCCO3)oc2C)c1 (stereo not given),.,4.7%,4.6%,.,-9.0%,.
Cc1ccc(NC(=O)CSc2nn(-c3ccccc3)c(=S)s2)cc1S(=O)(=O)N(C)C,-77.6*,?,?,?,?,-2.3%
CN1CCC(Nc2nc(Br)cnc2N)CC1,9.7,.,.,.,.,.
Cn1c(/N=C(\N)c2ccccc2)nc2ccccc21,208.2,-27.7%,26.6%,.,i,.
CCCCc1ccc(S(=O)(=O)NC(=O)C2(C)CCN2C(=O)C/C=C/c2ccccc2)cc1 (stereo not given),-17.8,2.4%,-13.9%,.,12.6%,.
NCC(O)COCCC12CC3CC(CC(C3)C1)C2 (stereo not given),-11.4,-10.1%,-11.4%,10.5%,-18.9%,-6.8%
CC(=N)c1c(O)c2ccccc2oc1=O,2.1,.,42.3%,1.7%,.,1.6%
CCN1CCN(c2ccc(S(=O)(=O)N3CCCCC3)cc2NC(=O)COc2ccc(Cl)c(C)c2)CC1,17.4,-27.6%,-13.4%,11.2µM*,i,.
Cc1ccccc1CN1CCN2C(C(=O)NCC3CCOCC3)=COC2=NC1=O,-0.3,.,.,.,.,.
CCCCNc1c(-c2ccc(OC)c(Sc3ccc(OC)cc3)c2)nc2cnccn12,21.4,-25.6%,?,?,-17.0%,.
O=C1C=CN(C2OC(CO)C(O)C2O)C(=O)C1 (stereo not given),-73.2*,15.9%,-8.9%,.,-10.9%,.
CNC(=S)N/N=C/c1cc(Br)c(OCc2ccncc2)c(OC)c1,22.4,.,-18.1%,-12.9%,.,?
Cc1cccnc1C(NC(=O)C1CCN(Cc2cn(C)c3ccccc23)CC1)c1ccc(Cl)cc1 (stereo not given),6.8,11.2µM*,0.0%,.,14.1µM*,.
COc1ccc(-n2nnnc2C2CCN(S(=O)(=O)c3cccc(C(F)(F)F)c3)CC2)cc1,-13.7,-16.0%,1.3%,.,-18.6%,.
CN1CCN(S(=O)(=O)c2ccc(N(C)Cc3ccc(OC(F)F)cc3)c([N+](=O)[O-])c2)CC1,?,-21.2%,?,11.2µM*,-14.2%,.
O=C(NCCCSc1ccccc1)c1cc(Cl)ccc1O,-84.3*,.,-3.0%,?,.,.
COc1ccc(-c2nn(-c3ccccc3)cc2C(=O)N2CCN(S(=O)(=O)c3cccc(F)c3)CC2)cc1,-8.5,-15.4%,-7.0%,?,i,.
Cc1ccc(-c2csc(N)n2)cc1,-32.6,?,35.9%,-4.5%,11.2µM*,.
Cc1ccc(C(=O)NCc2ccc3c(c2)CCN3C(=O)c2ccc(C)cc2)cc1,-63.8*,-14.5%,-15.3%,.,-22.5%,.
CCC(=O)NC(NC(=S)Nc1cccc2cccnc12)C(Cl)(Cl)Cl (stereo not given),45.0,-5.4%,9.8%,?,-27.6%,-14.8%
C[C@@H]1O[C@@H](OC2CC(O)C3(CO)C4C(CCC3(O)C2)C2(O)CCC(C3=CC(=O)OC3)C2(C)C[C@H]4O)[C@H](O)[C@H](O)[C@H]1O (stereo not given in full),.,.,.,.,.,2.1%
O=C(NCCO)c1cn(C2CCN(Cc3c(F)cccc3Cl)CC2)nn1,.,-4.1%,-18.7%,.,-4.0%,.
CCOC(=O)c1ccc(N2C(=O)c3[nH]nc(-c4ccc(OC)cc4)c3C2c2ccc(C)cc2)cc1 (stereo not given),-82.7*,?,-14.9%,.,?,.
O=C(/C=C/c1cccc(C(F)(F)F)c1)Nc1cccc(C(F)(F)F)c1,-99.1*,?,-54.1%,?,?,-7.0%
CN(C)c1ccc(/C=C/c2ccnc3c(O)cccc23)cc1,.,?,.,.,10µM*,.
SMILES,HCMV inh,VACV Venus inh,FMDV inh,HCV inhibitor,Vaccinia mCherry,FBPA Giardia inh
COCc1nc2oc3ccc(C)cc3c(=O)c2cc1C(=O)OC,-71.3*,-15.9%,-10.1%,-8.4%,-4.8%,2.0%
OCC1CCCN(c2ncnc3scc(-c4ccccc4)c23)C1 (stereo not given),-63.2*,-20.3%,-19.2%,-12.5%,-22.5%,13.2%
CCc1ccc(NC(=O)C(C)OC(=O)CC(NC(C)=O)c2ccccc2)cc1 (stereo not given),-17.3,-2.6%,-6.1%,14.0%,-15.3%,0.1%
FC(F)(F)c1ccc2c(c1)n(Cc1ccccc1)c1[n+]2CCCCC1,-65.8*,-5.6%,-20.5%,9.4%,i,-28.5%
Clc1ccc(CN2C3=NCCCN3c3ccccc32)c(Cl)c1,.,-16.9%,-25.2%,?,-21.7%,-3.5%
CCc1ccc(NC(=O)N2c3ccccc3Sc3ccccc32)cc1,-17.4,-8.5%,-13.6%,.,-11.4%,.

# Source: PubChem BioAssay (National Center for Advancing Translational Sciences (NCATS))
